Data taken from PubChem BioAssay (NCI).
The panel holds about 79,000 compounds, 15% with a hit somewhere; the sample as a whole holds those more often. Unmarked numbers belong to inactive results. Active and inactive are the calls of the source. Cut-off read from the data, not from the text of the source: active = growth inhibition above about 70%; inactive = the rest. Where a SMILES comes first, the peptide text is derived from it. The star is where a group is joined. Trt = c1ccc(C(c2ccccc2)(c2ccccc2)*)cc1; Benzhydryl = c1ccc(C(c2ccccc2)*)cc1; Cbz = O=C(OCc1ccccc1)*

Experiments:
[1] = NCI Yeast Anticancer Drug Screen. Data for the rad50 strain (AID 155);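 note: 0% = growth of vehicle-only cultures of the same strain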; conditions: S. cerevisiae rad50 strain growth inhibition; at 50.0 µM; hits give high values
How it was run: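 Compounds were tested on a yeast strain with an engineered DNA damage repair alteration; the reported value is growth inhibition normalised to vehicle treatment.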

[2] = NCI Yeast Anticancer Drug Screen. Data for the mec2-1 strain (AID 157); conditions: S. cerevisiae mec2-1 strain, at 50.0 µM, hits give high values
How it was run: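 Vehicle-treated cultures served as reference for growth inhibition of compound-exposed mec2-1 yeast.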

[3] = NCI Yeast Anticancer Drug Screen. Data for the sgs1 mgt1 strain (AID 161);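 note: 0% = growth of cultures given vehicle only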; conditions: S. cerevisiae sgs1 mgt1 strain, at 50.0 µM, hits give high values
How it was run: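 Read-out: growth inhibition vs vehicle controls. Cells: mutant yeast strain deficient in DNA damage repair.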

[4] = NCI Yeast Anticancer Drug Screen. Data for the cln2 rad14 strain (AID 165);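 note: 0% = growth equal to vehicle treated cultures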; conditions: S. cerevisiae cln2 rad14 strain, at 50.0 µM, hits give high values
How it was run: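 Each compound was tested on cln2 rad14 yeast. Inhibition of growth was calculated against vehicle-exposed controls.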

[5] = NCI Yeast Anticancer Drug Screen. Data for the bub3 strain (AID 167); conditions: S. cerevisiae bub3 mutant strain, at 50.0 µM, hits give high values
How it was run: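 Growth of a checkpoint-deficient yeast mutant is measured after compound exposure. Values represent inhibition relative to vehicle.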

[6] = NCI Yeast Anticancer Drug Screen. Data for the mlh1 rad18 strain (AID 175); conditions: S. cerevisiae mlh1 rad18 strain growth inhibition; at 50.0 µM; hits give high values
How it was run: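 Vehicle-treated cultures served as the reference for growth inhibition in a yeast strain carrying DNA damage repair alterations exposed to each compound.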

| Structure (SMILES) | growth inhibition [1] | growth inhibition [2] [%] | growth inhibition [3] | growth inhibition [4] [%] | growth inhibition [5] [%] | growth inhibition [6] [%] |
| --- | --- | --- | --- | --- | --- | --- |
| CC(=O)C(c1ccccc1)N(CCO)Cc1ccccc1 (stereo not given) | 8.15% | -6 | -5.9% | 28.6 | 7.45 | 1.8 |
| COC(=O)C(Cc1ccccc1)NC(=O)C(Cc1ccccc1)NC(=O)CNC(=O)C(CSC(c1ccccc1)c1ccccc1)NC(=O)C(CSC(c1ccccc1)(c1ccccc1)c1ccccc1)NC(=O)OCc1ccccc1 (stereo not given) (Cbz-C(Trt)C(Benzhydryl)GFF-OMe; configuration not given here) | -5.55% | 25.4 | 19% | -14.9 | -9.8 | 28.1 |
| C=C(C(=O)O)C1CC[C@@]2(C)CCC[C@@](C)(O)C2C1 (stereo not given in full) | 21.1% | -5.8 | -7.75% | 10.8 | -3.35 | 25.6 |
| COc1ccc([N+](=O)[O-])c2c(NCC(O)CO)ccnc12 (stereo not given) | -0.35% | -11 | -9.7% | -8.2 | -25.1 | -47.2 |
| COc1ccc(CCN2C(=O)C(=O)N(c3ccc(Cl)c(Cl)c3)C2=O)cc1OC | 3.05% | -0.25 | 11.5% | 14.3 | -4.35 | 13 |
| c1ccc(CNn2nnc3ccccc32)cc1 | 16.6% | -14.4 | 7.25% | 3.15 | -2.95 | 21.9 |
| CC(=O)Oc1ccccc1-c1cc2ccccc2oc1=O | -20.2% | 20.8 | 0.85% | 5.15 | 38.8 | 11.8 |
| O=C1C(Cl)=C(Nc2ccc([N+](=O)[O-])cc2)C(=O)c2ccccc21 | 6.6% | 2.55 | 4.6% | -40 | -0.7 | 5.5 |
| O=c1c2ccccc2nc(-c2ccccc2)n1NC(=S)Nc1cccc(Cl)c1 | 7.45% | -27.1 | 3.65% | -71.7 | 28.7 | 0.55 |
| c1ccc(-c2nnc(-c3ccccc3)c3nonc23)cc1 | 0.55% | 14.6 | 9.1% | -12.8 | 12.6 | -22.3 |
| COC(=O)CC1(C(=O)OC)Oc2ccc(Br)cc2C(=O)N1c1ccc(Br)cc1Cl (stereo not given) | 26.9% | -16.4 | 24.6% | 15.2 | 19.4 | 27.7 |
| CN(C)c1ccc2c(SCC(=O)OCC(=O)C3(O)CCC4C5CCC6=CC(=O)C=CC6(C)C5C(O)CC43C)c3ccc(N(C)C)cc3nc2c1 (stereo not given) | 42.6% | 45.4 | 57.2% | 60 | 42.2 | 60.9 |
| CC1=NN(C(=O)c2cccnc2)C(=O)C1N=Nc1ccc(S(=O)(=O)Nc2ccccn2)cc1 (stereo not given) | 25.6% | -8.75 | 4.75% | 11.4 | -1.6 | 1.8 |
| NC1CCCCC1N.O=S(=O)([O-])CCCNC1CCCCC1.O=S(=O)([O-])CCCNC1CCCCC1.[Pt+4] | -6.3% | -8.15 | -15.7% | -23.6 | -21.1 | 15.9 |
| CC(N)c1ccc2ccccc2c1O (stereo not given) | -3.95% | -7.05 | 8.8% | -11.2 | -6 | 8.05 |
| COC(=O)Cc1c(C(C)=O)[nH]c2ccccc12 | 19.5% | 9.2 | 4.35% | 20.6 | 4.25 | 13.1 |
| O=C(Nc1cccc2c1[nH]c1c(-c3ccccc3)nccc12)c1ccccc1[N+](=O)[O-] | 58.1% | 45.1 | 49.2% | 23.2 | 42.6 | 51.5 |
| CC(=O)/C(=C/n1c(=S)sc2ccccc21)C(=O)Nc1ccccc1C | -3.75% | 0.9 | 54.4% | 15.9 | 9.2 | 41.6 |
| O=C(CN1CCC(O)(c2ccc(F)cc2)CC1)N1CCN(C/C=C/c2ccccc2)CC1 | 42% | 7.1 | 9.8% | 22.6 | -1.7 | 20.8 |
| CCOC(=O)C(Cl)(NC(=O)c1ccc(F)cc1)C(F)(F)F (stereo not given) | -6.25% | 6.7 | -18.5% | 7.3 | -12.9 | -18.1 |

| Structure (SMILES) | growth inhibition [1] | growth inhibition [2] [%] | growth inhibition [3] | growth inhibition [4] [%] | growth inhibition [5] [%] | growth inhibition [6] [%] |
| --- | --- | --- | --- | --- | --- | --- |
| CC(C)SC(=O)C[Si](C)(C)C | -5.8% | 6.95 | -2.9% | -16.1 | 26.7 | -1.65 |
| C[N+](C)(C)CCCOC1=Nc2ccccc2O/C1=C/c1ccccc1 | -52.2% | 2.1 | -6.3% | -27.4 | -4.1 | 18.5 |
| CC1CCCCN1P(N1CCCCC1C)N1CCCCC1C (stereo not given) | 36.4% | 20.4 | 29% | 25.6 | 23.4 | 33.5 |
| FC(F)(F)c1cccc(CSCc2c(CSCc3cccc(C(F)(F)F)c3)c(CSCc3cccc(C(F)(F)F)c3)c(CSCc3cccc(C(F)(F)F)c3)c(CSCc3cccc(C(F)(F)F)c3)c2CSCc2cccc(C(F)(F)F)c2)c1 | -12.7% | -2.5 | -6.35% | 12.2 | -7.65 | 7.45 |
| ONC1=Nc2ccccc2C(=S)N2CSCC12 (stereo not given) | -21% | -13.4 | -26.4% | -19.6 | -21.6 | 15.9 |
| O=Cc1ccnc2c(Cl)cccc12 | 16.4% | 22.8 | -1.1% | 15.1 | 6.3 | 18 |
| CC(C)CCCC(C)C1CCC2C3C(=O)C=C4C=CCCC4(C)C3CCC12C (stereo not given) | 5.95% | 11.2 | 34.1% | 9.55 | 5.9 | 10.5 |
| CN(C)Cn1c2ccccc2c2ccccc21 | -2.05% | -1.1 | 3.9% | 0.1 | -0.8 | -12.4 |
| CCC(CC)(SC(C)C(N)=O)C(C)=O (stereo not given) | 0.35% | 7.4 | -16.3% | -11.3 | 5.75 | 0.6 |
| OCC1CC(O)CN2CCc3c([nH]c4ccccc34)C2C1 (stereo not given) | 4.6% | 3.25 | 11.3% | -5.2 | 0.1 | 2.8 |
| O=C1c2ccccc2NC(c2cc(Cl)cc(Cl)c2O)N1CCc1ccccn1 (stereo not given) | 8.05% | -21.9 | -14.4% | 14.7 | -25.1 | -11.9 |
| O=C1/C(=C/c2ccccc2)N=C(c2ccccc2)N1n1c(-c2ccccc2)nc2ccccc2c1=O | 7.5% | 0.35 | 24.4% | 17.8 | -4.05 | 21.8 |
| CC(=O)NNc1nc(C)c(C(=O)NNC(=O)C(=O)Nc2ccc(Cl)cc2)s1 | 27% | -0.4 | 16.5% | -63.2 | 20 | 22.9 |
| CC(=O)C(C)C(C)=O | -2.95% | 0.7 | 1.4% | -21.6 | 22.6 | -0.85 |
| O=C1C(=O)N(c2ccccc2Cl)C(=O)N1Cc1ccccc1 | 10.7% | 8.45 | 0.95% | 13.8 | 2.75 | 2.1 |
| c1ccc(-c2c(-c3ccc4c(c3)OCO4)c(-c3ccc4c(c3)OCO4)c(-c3ccccc3)c3ccccc23)cc1 | 32.4% | 20.6 | 19.8% | 28.2 | -1.95 | 23.4 |
| Cc1ccc(/C=C(/C#N)C(N)=O)cc1 | 11.2% | 0.05 | 21.4% | 17.6 | 12.5 | 29.9 |
| CCN(CC)CCNC(=O)Cc1cc(O)c2c(c1O)C(=O)c1ccccc1C2=O | 73% (active) | 5 | 76.8% (active) | 40.9 | 6.1 | 51.5 |
| OCCN(CCO)CCCNc1ccnc2cc(Cl)ccc12 | -22.6% | -2 | -0.65% | -39.9 | -12.8 | 5.2 |
| CCOC(=O)c1c(C(F)(F)F)oc2c1ccc1nc3nonc3nc12 | 43.6% | 21.6 | 23.1% | 27.5 | 20.9 | 35 |
